Shown is part of a subset that was picked to be rich in the strongest signals.
Key:
Assay in all cases: glycan array binding signal (z-score within array); higher = stronger binding
Conditions in all cases: glycan notation: IUPAC condensed, linker removed
[1] = biological target: GalNAc(b1-3)Gal(a1-4)Gal(b1-4)GlcNAc
In short: (§1)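 Arrays were curated from the Consortium for Functional Glycomics database, 3228 in total, and kept only where the protein sequence was available. Binding is expressed as a within-array Z-score. This score was averaged across arrays of the same protein sequence at different concentrations or buffers and across linkers, and negative values can be read as non-binding.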

GalNAc(b1-4)Gal(b1-4)Glc = biological target: GalNAc(b1-4)Gal(b1-4)Glc
In short: as §1

GalNAc6S(b1-4)GlcNAc = biological target: GalNAc6S(b1-4)GlcNAc
In short: as §1

[2] = biological target: GlcNAc(a1-3)Gal(b1-4)GlcNAc
In short: as §1

[3] = biological target: GlcNAc(b1-2)Gal(b1-3)GalNAc
In short: as §1

[4] = biological target: GlcNAc(b1-3)Gal(b1-4)GlcNAc(b1-3)Gal(b1-4)GlcNAc(b1-3)Gal(b1-4)GlcNAc(b1-3)Gal(b1-4)GlcNAc(b1-2)Man(a1-3)[GlcNAc(b1-3)Gal(b1-4)GlcNAc(b1-3)Gal(b1-4)GlcNAc(b1-3)Gal(b1-4)GlcNAc(b1-3)Gal(b1-4)GlcNAc(b1-2)Man(a1-6)]Man(b1-4)GlcNAc(b1-4)GlcNAc
In short: as §1

[5] = biological target: GlcNAc(b1-3)Gal(b1-4)GlcNAc(b1-3)Gal(b1-4)GlcNAc(b1-3)GalNAc
In short: as §1

[6] = biological target: GlcNAc(b1-4)Gal(b1-4)GlcNAc
In short: as §1

[7] = biological target: GlcNAc(b1-4)GlcNAc(b1-4)GlcNAc(b1-4)GlcNAc(b1-4)GlcNAc
In short: as §1

[8] = biological target: Man(a1-3)[Man(a1-6)]Man(a1-6)[Man(a1-3)]Man(b1-4)GlcNAc(b1-4)GlcNAc
In short: as §1

[9] = biological target: Neu5Ac(a2-3)Gal(b1-3)GalNAc
In short: as §1

[10] = biological target: Neu5Ac(a2-3)Gal(b1-3)GlcNAc(b1-2)Man(a1-3)[GlcNAc(b1-4)][Neu5Ac(a2-3)Gal(b1-3)GlcNAc(b1-2)Man(a1-6)]Man(b1-4)GlcNAc(b1-4)GlcNAc
In short: as §1

[11] = biological target: Neu5Ac(a2-3)Gal(b1-3)[Fuc(a1-4)]GlcNAc(b1-3)Gal(b1-3)[Fuc(a1-4)]GlcNAc
In short: as §1

[12] = biological target: Neu5Ac(a2-3)Gal(b1-4)GlcNAc(b1-2)Man
In short: as §1

[13] = biological target: Neu5Ac(a2-3)Gal(b1-4)GlcNAc(b1-3)Gal(b1-4)GlcNAc(b1-3)Gal(b1-4)GlcNAc(b1-2)Man(a1-3)[Neu5Ac(a2-3)Gal(b1-4)GlcNAc(b1-3)Gal(b1-4)GlcNAc(b1-3)Gal(b1-4)GlcNAc(b1-2)Man(a1-6)]GalNAc
In short: as §1

[14] = biological target: Neu5Ac(a2-3)Gal(b1-4)GlcNAc(b1-6)GalNAc
In short: as §1

[15] = biological target: Neu5Ac(a2-3)Gal(b1-4)GlcNAc6S
In short: as §1

[16] = biological target: Neu5Ac(a2-3)Gal(b1-4)[Fuc(a1-3)]GlcNAc(b1-6)[Gal(b1-3)]GalNAc
In short: as §1

[17] = biological target: Neu5Ac(a2-3)Gal(b1-4)[Fuc(a1-3)]GlcNAc(b1-6)[Neu5Ac(a2-3)Gal(b1-3)]GalNAc
In short: as §1

[18] = biological target: Neu5Ac(a2-3)[GalNAc(b1-4)]Gal(b1-4)GlcNAc(b1-3)GalNAc
In short: as §1

[19] = biological target: Neu5Ac(a2-6)Gal(b1-4)GlcNAc(b1-2)Man(a1-3)[GlcNAc(b1-4)][Neu5Ac(a2-6)Gal(b1-4)GlcNAc(b1-2)Man(a1-6)]Man(b1-4)GlcNAc(b1-4)GlcNAc
In short: as §1

[20] = biological target: Neu5Ac(a2-6)Gal(b1-4)GlcNAc(b1-3)Gal(b1-4)GlcNAc(b1-2)Man(a1-3)[Neu5Ac(a2-6)Gal(b1-4)GlcNAc(b1-3)Gal(b1-4)GlcNAc(b1-2)Man(a1-6)]GalNAc
In short: as §1

[21] = biological target: Neu5Ac(a2-6)Gal(b1-4)GlcNAc(b1-3)Gal(b1-4)GlcNAc(b1-3)GalNAc
In short: as §1

[22] = biological target: Neu5Ac(a2-6)GalNAc(b1-4)GlcNAc
In short: as §1

[23] = biological target: Neu5Ac(a2-8)Neu5Gc(a2-3)Gal(b1-4)GlcNAc
In short: as §1

B1: PV12658A-bvu-496-32-496 (Bacteroides vulgatus) (protein)
chain: DLDGAITTPAAVELALNGIYYSLPGNGFNVIFPTVSGSFKAGTMWRQEIVSAGNAVYYSERMLPTLSFSDATEWDADYAVIKNANFLETACNRMSDGEFSGNRRAEVLGEIAYLRALAYFNILVRYCEFWDMNSEYGVVMRNEAPSVSNALKARSSVADSYQYILDQLEIAIEKAPDWKKLSQASKEAAKALKARVLLYAGKYTEAVAAVNDAIDTNSPLPEANYGDVFDKFSTTKEILFARVFDQKDATNTSTRQQCYGNSPTKKQGYWGPTNEYVELVGDDPRADAIFSKVDSLMDSRSSAVAYNLKSVKKLLNDANDMPVIFSRVSELYLIKAEALYRSGASISEAYAPIRKLRERAGAEIILPANNEELETAIFNEWMLELSFENWHEWFAMIRFAGYTEKPDFTRLLALNKTLREALEKEYEKSEAQGDNYYQRIIDRRIDAIPSSEISSNLECKQNPGY
glycan array binding signal (z-score) [1]: -0.363 | glycan array binding signal (z-score) (GalNAc(b1-4)Gal(b1-4)Glc): -0.027 | glycan array binding signal (z-score) (GalNAc6S(b1-4)GlcNAc): -0.216 | glycan array binding signal (z-score) [2]: -0.069 | glycan array binding signal (z-score) [3]: -0.342 | glycan array binding signal (z-score) [4]: 0.265 | glycan array binding signal (z-score) [5]: 0.161 | glycan array binding signal (z-score) [6]: -0.358 | glycan array binding signal (z-score) [7]: -0.447 | glycan array binding signal (z-score) [8]: 0.012 | glycan array binding signal (z-score) [9]: -0.233 | glycan array binding signal (z-score) [10]: -0.433 | glycan array binding signal (z-score) [11]: -0.275 | glycan array binding signal (z-score) [12]: -0.265 | glycan array binding signal (z-score) [13]: 7.6 | glycan array binding signal (z-score) [14]: -0.479 | glycan array binding signal (z-score) [15]: -0.525 | glycan array binding signal (z-score) [16]: 4.21 | glycan array binding signal (z-score) [17]: -0.336 | glycan array binding signal (z-score) [18]: -0.198 | glycan array binding signal (z-score) [19]: -0.152 | glycan array binding signal (z-score) [20]: 10.6 | glycan array binding signal (z-score) [21]: -0.476 | glycan array binding signal (z-score) [22]: -0.163 | glycan array binding signal (z-score) [23]: 5.59
